From PubChem BioAssay
The list is not random: actives were taken first. Their share in the collection is about 3.4%.
TROY signal inh: TROY signaling inhibition; hit rate 0.98% among 360,000; Q293 LMP1-TROYcd NF-kB luciferase reporter, 4 h; AID 1347056; inhibition, % at 10 µM;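 active = compounds whose plate-normalised and pattern-corrected inhibition of the luciferase reporter signal at the single screening dose is 50% or more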
HIF-2a inh: HIF-2a inhibition | 786-0 RCC cells HIF-2a reporter, luciferase luminescence, overnight | inhibition, % at 18.8 µM | hit rate 0.72% among 360,000 | AID 624352;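 active = inhibition of the luminescence signal of 40% or more relative to plate controls, in a single-dose primary screen at 18.75 µM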
TWEAK-Fn14 inh: TWEAK-Fn14 signaling inhibition. TWEAK-stimulated Fn14 reporter cells, luciferase luminescence, 8 h. inhibition, % at 10 µM. hit rate 2% among 360,000. AID 1159606; in the data active = inhibition above about 50%
Shn3 3UTR inh: inhibitors of Schnurri-3 3'UTR reporter in osteoblasts | Clone20 osteoblast Shn3 3'UTR firefly luciferase, 24 h | inhibition, % at 12.5 µM | hit rate 0.52% among 360,000;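 active = mean inhibition of at least 75% with every replicate also reaching 75%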;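 also: 0% = median of neutral control wells and 100% = pilot-screen positive control compound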
TRPM1 prom inh: inhibitors of MITF-driven TRPM1 promoter in melanoma cells; SK-MEL-5 TRPM1 promoter luciferase, 24 h; inhibition, % at 12.5 µM; hit rate 0.83% among 330,000; AID 488899;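 active = mean inhibition across replicates of 60% or more, whatever share of single replicates reaches that level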
EBV LMP1 NFkB: inhibitors of Epstein-Barr LMP1-induced NF-kappaB reporter; LMP1-induced NF-kappaB luciferase reporter cells, luminescence; inhibition, % at 12.5 µM; hit rate 0.69% among 350,000; AID 504558; in the data active = inhibition above about 41%;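 also: 0% = neutral control wells and 100% = reference inhibitor control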
Mdm2-MdmX confirm: confirmation of inhibitors of human Mdm2/MdmX interaction, set 2 | shares compounds with HIF-2a inh | SaOS-2 split-luciferase Mdm2/MdmX complementation, luminescence | inhibition, % at 8 µM | hit rate 99% among 740 | AID 504601;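 active = mean inhibition of the luminescence signal across two replicates at or above 26 percent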
HIF-2a inh conf: confirmation of HIF-2a inhibitors | shares compounds with HIF-2a inh | 786-0 RCC cells, HIF-2a luciferase reporter luminescence, overnight | inhibition, % at 18.8 µM | hit rate 56% among 1,800 | AID 651580;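 active = mean inhibition across four replicates of at least 40 percent at the single tested concentration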
HIF-1a counter: inhibits HIF-1a reporter, a counter-screen for HIF-2a inhibitors | shares compounds with HIF-2a inh | MiaPaCa-2 HIF-1a luciferase reporter, desferoxamine, overnight | inhibition, % at 18.8 µM | hit rate 72% among 1,800;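 active = mean inhibition of the reporter signal across four replicates at the single tested dose of 50% or more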
* hit, by the source's call; · = no result shown.

SMILES	TROY signal inh	HIF-2a inh	TWEAK-Fn14 inh	Shn3 3UTR inh	TRPM1 prom inh	EBV LMP1 NFkB	HIF-2a inh conf	HIF-1a counter	others
CC(C)(CNC(=O)CNC(=O)c1ccc(Cl)cc1Cl)N1CCOCC1	11	0	-7	6	-5	0	·	·
CC(C)(C)c1ccc(/C=C/C(=O)NCCCN2CCOCC2)cc1	29	48*	32	4	2	-9	26	30
ON=C(CCc1ccccc1)CCc1ccccc1	2	-17	-9	-2	1	-6	·	·
Cn1c(COc2cccc3ccccc23)nnc1SCC(=O)OC1CCCCC1	8	67*	6	-3	-5	-1	28	-4
CC(=O)Nc1ccc(NC(=O)c2oc3cc(C)c(C)cc3c2C)cc1	-7	52*	-8	6	-7	-11	74*	49
CC(C)n1cc(CN2CCC(Oc3ccc(C(=O)N4CCCCC4)cc3)CC2)cn1	9	12	-5	12	10	3	·	·
COC(=O)c1ccc2nc(Nc3nc4c(F)cc(F)cc4s3)sc2c1	92*	90*	105*	55	95*	21	94*	90*
N#Cc1ccccc1Cn1cc(/C=C/[N+](=O)[O-])c2ccccc21	24	96*	50	96*	91*	24	97*	105*
CCCCNC(=O)C[C@@H]1C[C@@]2(C(=O)OCC)CCCC=C2N(Cc2ccccc2)C1=O	·	0	·	·	·	·	·	·
CC(C)(C)NC(=O)CN1C(=O)c2cccc3cccc1c23	-4	24	-7	-4	·	3	·	·
NCCc1nnc(SCc2c(Cl)cccc2Cl)o1	8	17	8	-7	-5	3	·	·
O=C(/C=C/c1cccc(Cl)c1)c1ccc([N+](=O)[O-])o1	76*	97*	101*	95*	98*	-19	·	·	Mdm2-MdmX confirm=102*
Cc1ccc(OC2CCN(C(=O)[C@H]3O[C@@H](n4cnc5c(N)ncnc54)[C@H](O)[C@@H]3O)CC2)cc1	3	16	-5	22	·	·	·	·
Cc1ccc(C(=O)O/N=C(\N)c2ccccn2)c(C)c1	87*	89*	104*	96*	96*	87*	·	·	Mdm2-MdmX confirm=101*
O=C(NC(=S)NCc1ccccc1Cl)c1cccs1	-29	-14	20	11	7	-1	·	·
CC(=NNC(=O)c1ccncc1)c1ccccc1O	-15	-44	-40	83	34	27	·	·
CCOC(=O)c1ccccc1Nc1cn(C(C)=O)c2ccccc12	-10	13	0	2	16	1	·	·
O=C(CN1C(=O)CNC1=O)Nc1cc(Cl)cc(Cl)c1	4	6	-2	1	-8	-1	·	·
CC(C)CCC(C)NC(=O)CN1C(=O)NC(C)(c2ccc3ccccc3c2)C1=O (stereo not drawn)	8	5	2	20	2	-6	·	·
Cn1nnnc1SCc1nc2scc(-c3ccc(Cl)cc3)c2c(=O)[nH]1	17	1	3	30	6	1	·	·
COc1ccc(OCc2cccc(C(=O)O)c2)cc1	-38	93*	53*	94*	97*	86*	97*	7	Mdm2-MdmX confirm=93*
COCCN(C(=O)CCl)C(C(=O)NC1CCCCC1)c1ccccc1C (stereo not drawn)	-1	66*	48	14	78*	9	23	91*
O=C(c1ccc(S(=O)(=O)c2cccc(Cl)c2)c([N+](=O)[O-])c1)N1CCN(c2ccccn2)CC1	58*	40*	90*	69	44	20	25	85*	Mdm2-MdmX confirm=96*
C#CCN(C[C@@H]1[C@@H](OC(=O)NC2CCCC2)[C@@H](OC(=O)NC2CCCC2)Cn2c(=O)ccc(=O)n21)S(=O)(=O)c1ccc(C)cc1	33	97*	72*	94*	·	9	99*	108*
COc1ccc2cc3c(N)nn(C(=O)c4ccccc4[N+](=O)[O-])c3nc2c1	29	32	82*	13	12	63*	·	·	Mdm2-MdmX confirm=93*
SMILES	TROY signal inh	HIF-2a inh	TWEAK-Fn14 inh	Shn3 3UTR inh	TRPM1 prom inh	EBV LMP1 NFkB	HIF-2a inh conf	HIF-1a counter	others
Cc1ccc(N(C(=O)CCCC(=O)Nc2ccccn2)C(C(=O)NC2CCCC2)c2ccc(O)cc2)cc1C (stereo not drawn)	-1	6	11	1	12	-4	·	·
Cc1ccc(-c2csc3ncnc(SCC(N)=O)c23)cc1	35	11	2	-1	-8	4	·	·
O=c1[nH]c2cc(Cl)c(Cl)cc2o1	13	5	-21	12	5	-1	·	·
CCc1ccc(/C=C/C(=O)c2c(C)cc(C)[nH]c2=O)cc1	44	52*	80*	-2	28	31	24	54*
O=c1c2ccccc2cnn1-c1nc2ccccc2[nH]1	89*	92*	97*	88*	93*	85*	94*	99*
O=C(CN1C(=O)c2ccccc2S1(=O)=O)c1ccc(Cl)cc1Cl	87*	55*	105*	83	87*	79*	82*	90*
Cc1cc(NC(=O)c2ccc(Cn3cc([N+](=O)[O-])cn3)o2)no1	11	2	3	6	1	1	·	·
CC1=CC(C)(C)Nc2ccc(OC(=O)c3cccnc3)cc21	23	75*	29	49	-2	-15	86*	94*
O=C(NC(NC(=S)Nc1ccccc1Cl)C(Cl)(Cl)Cl)c1cccc(Cl)c1 (stereo not drawn)	36	44*	76*	74	2	15	19	102*
CCC(C)N(C(=O)CSc1nnc2ccccn12)C1CCS(=O)(=O)C1 (stereo not drawn)	6	16	-1	-1	7	-4	·	·
COc1ccc(CCNC(=O)Nc2ccc3c(c2)c(=O)n(C)n3CC=C(C)C)cc1OC	-2	-4	-9	-4	·	·	·	·
FC(F)(F)c1nnc(-c2ccccc2)nc1Sc1ccc(Cl)cc1	20	62*	18	92*	42	2	48*	91*
O=C(/C=C\Nc1ccccn1)c1ccc(Cl)cc1	50	46*	87*	43	-15	21	32	44
COC(=O)C1=CN(c2ccc(OC)cc2)C(N)=C(C#N)C1c1ccc(OC)cc1 (stereo not drawn)	·	-19	·	·	·	·	·	·
Cc1ccnc(N2C(=O)c3cccc4c([N+](=O)[O-])ccc(c34)C2=O)c1	40	18	-36	47	13	-4	·	·
CC(C)(C)c1ccc(-c2noc(CCC(=O)NCC3CCCO3)n2)cc1 (stereo not drawn)	-4	80*	26	59	84*	42*	95*	-80
